D2 ag-1 – agonists of human D2 dopamine receptor; P14416; HEK293 T-REx D2 cells, calcium flux agonist mode; activation, % at 2 µM; hit rate 0.53% among 340,000; AID 485358;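 active means activation over 3 SD above normal in the single-dose calcium agonist read, cut at about 30% in these data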
Target sequence (P14416 whole entry, looked up): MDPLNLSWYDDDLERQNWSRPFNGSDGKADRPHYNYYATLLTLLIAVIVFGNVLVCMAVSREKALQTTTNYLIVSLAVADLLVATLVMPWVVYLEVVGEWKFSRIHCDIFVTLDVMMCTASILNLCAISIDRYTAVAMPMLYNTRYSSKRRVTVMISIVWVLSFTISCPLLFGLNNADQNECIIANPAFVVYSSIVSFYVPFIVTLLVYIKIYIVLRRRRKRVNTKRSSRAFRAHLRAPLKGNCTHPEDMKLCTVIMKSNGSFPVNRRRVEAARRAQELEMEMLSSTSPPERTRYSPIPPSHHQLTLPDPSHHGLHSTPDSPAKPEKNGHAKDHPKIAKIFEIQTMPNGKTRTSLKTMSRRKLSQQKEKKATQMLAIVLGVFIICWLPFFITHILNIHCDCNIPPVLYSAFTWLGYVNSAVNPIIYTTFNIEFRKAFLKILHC
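Calcium-flux readout, 1 cycle/sec over 180 s following compound pin transfer, in inducible HEK293 Trex D2 cells (force-coupled); dopamine controls included. Positive calcium responses during this window marked compounds as potential agonists.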
D2 PAM-1 – human D2 receptor positive allosteric modulation. AID 624464. DiscoveRx D2 beta-arrestin cells, luminescence, 90 min; 100% = 57 uM dopamine signal. hit rate 0.23% among 360,000. potentiation, % (test concentration not listed). P14416; in the data active means potentiation above about 50%; inconclusive means mostly about 30% to 49%
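PathHunter D2 cells, attached overnight at 37 deg C, received compound in DMSO plus dopamine at EC20 (50 nM final) for 90 min at 37 deg C. Beta-arrestin recruitment was read as luminescence after 1 h with detection reagent at ambient temperature.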
D2 PAM-2 – D2 dopamine receptor (human) potentiation | potentiation, % at 10 µM | HEK293 T-REx D2, calcium flux, EC20 dopamine potentiation | hit rate 0.34% among 340,000 | P14416;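 active means potentiation over 3 SD above the plate norm, cut at about 30% in these data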
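Tetracycline-induced HEK293 T-REx cells force-coupled to calcium signalling expressed D2; compounds were pin-added after a 10 s baseline, read kinetically 180 s, then an EC20 dopamine challenge followed with a further 180 s calcium read.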
D2 ag-2 – activates the human D2 dopamine receptor | P14416 | DiscoveRx PathHunter D2 beta-arrestin, luminescence, 90 min; 100% = 57 uM dopamine signal | activation, % (concentration not given with the values) | hit rate 0.084% among 360,000; in the data active means activation above about 40%; inconclusive means between about 15% and that limit
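Agonist mode: compounds alone added to overnight-plated D2 PathHunter cells for 90 min at 37 C, with 57 uM final dopamine (EC100) defining full response. Beta-arrestin recruitment detected by chemiluminescent reagent, read after 1 h at ambient temperature.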
D2 antagonist – antagonizes the human D2 dopamine receptor. P14416. HEK293 TREx D2 cells, calcium flux, dopamine EC80. inhibition, % at 10 µM. hit rate 2% among 340,000. AID 485344; in the data active means inhibition above about 30%; inactive means below that, where a call was filed
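Tetracycline-induced HEK293 T-REx cells expressing D2 force-coupled to calcium signalling were dye-loaded, exposed to compound for 180 s, then challenged with an EC80 of dopamine; calcium flux was followed kinetically for a further 180 s.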
Large screens that a line does not name were inactive. An excerpt weighted towards active compounds, which were near 2.4% of everything screened.

COc1ccc(C2=Nc3ccc(Br)cc3C(c3ccccc3)N2CC(=O)NN)cc1 (stereo unspecified)	none (no result: D2 ag-1, D2 antagonist)
O=S(=O)(NCc1cccc(Br)c1)c1ccc(-c2cc(C(F)(F)F)on2)s1	none (no result: D2 PAM-1, D2 ag-2, D2 antagonist)
CC(NC(=O)COc1ccccc1)C(=O)N1CCN(c2ccccc2)CC1 (stereo unspecified)	none
CC(C)CC(NC(N)=O)C(=O)NCc1ccccc1Cl (stereo unspecified)	D2 PAM-2 37.9
CCNc1c2c3c(cccc3n(C)c1=O)C(=O)c1ccccc1-2	D2 ag-1 112.1
Cc1ccc(S(=O)(=O)N(C)C)cc1NC(=S)Nc1ccc2cn[nH]c2c1	D2 antagonist 43
COc1ccc(-n2c(/C=C/c3cccc4ccccc34)nc3ccccc3c2=O)cc1Cl	none (no result: D2 PAM-1, D2 ag-2, D2 antagonist)
C[C@H](NC(=O)OCc1ccccc1)c1nnc([C@H](Cc2ccccc2)NC(=O)OC(C)(C)C)o1	D2 antagonist 31
CCOC(=O)C1(CCOc2ccccc2)CCN(Cc2ccc(C)o2)CC1	D2 antagonist 42
CC1CCN(CCc2nc3cc(NC(=O)COc4ccccc4)ccc3n2C)CC1	D2 antagonist 59
O=C(O)c1n[nH]c2c1CCCC2	D2 antagonist 57
COc1ccc(NC(=O)NCc2ccncc2)c(OC)c1	none
O=C(CNC(=O)C12CC3CC(CC(C3)C1)C2)N/N=C\c1ccco1	D2 PAM-1 79.7
Cc1ccc(NC(=O)NCCOCCn2c(=O)oc3ccccc32)c(C)c1	none (no result: D2 PAM-1, D2 ag-2, D2 antagonist)
COc1ccc(N2C(=O)CSC23C(=O)N(CC(=O)NC2CCCCC2)c2ccccc23)cc1 (stereo unspecified)	none (no result: D2 PAM-1, D2 ag-2, D2 antagonist)
Cc1ccccc1N(C(=O)c1ccccn1)C(C(=O)NCc1ccccc1)c1cccnc1 (stereo unspecified)	D2 PAM-2 36.4 (no result: D2 ag-1, D2 antagonist)
CCOc1ccccc1CNC(=O)c1cc(-c2ccc(Cl)s2)nc2ccccc12	none (no result: D2 PAM-1, D2 ag-2, D2 antagonist)
O=C(N/N=C\c1cn[nH]c1-c1ccccc1)c1ccc([N+](=O)[O-])cc1	D2 antagonist 58
CCOC(=O)C1CCN(CC(O)COc2ccc(S(=O)(=O)N3CCCC3)cc2[N+](=O)[O-])CC1 (stereo unspecified)	D2 ag-1 36
Cc1c(NC2=C(Cl)C(=O)N(c3ccccc3)C2=O)c(=O)n(-c2ccccc2)n1C	D2 antagonist 37.8
COc1ccc(NS(=O)(=O)c2c(C)cc(C)cc2C)cc1	D2 antagonist 34
COc1ccc(OCC(=O)Nc2ccc3c(c2)nc(CCN2CCN(c4ccccn4)CC2)n3C)cc1	none (no result: D2 ag-1, D2 PAM-2, D2 antagonist)
C/C(CC(=O)Nc1ccccn1)=N\NC(=O)c1ccccc1O	D2 antagonist 47
COc1ccccc1C(=O)Nc1ccnn1C1CCN(CCCC2CCCC2)CC1	D2 antagonist 31
Cc1cc(NC(=O)CS(=O)(=O)c2ccc(Cl)cc2)no1	D2 PAM-2 44
N/C(=N\OC(=O)c1cccs1)c1cccnc1	D2 PAM-1 inconclusive, D2 ag-2 inconclusive
O=C(NC1CCN(Cc2ccccc2)CC1)c1cccc(S(=O)(=O)Nc2ccc(Br)cc2)c1	D2 antagonist 34
Cc1ccccc1CN1C[C@@H]2C[C@@H](c3cnc(N4CCOCC4)s3)N3CCC[C@@]23C1=O	D2 antagonist 37
COc1ccc(OC)c(-c2nc(C(=O)NCCCN3CCOCC3)cc3c2[nH]c2ccccc23)c1	none
COc1cccc(C(=O)NC2CCCC2)c1	none
COc1ccc(C(=O)N/N=C/c2cn[nH]c2-c2ccc(OC)cc2OC)cc1	none
Cc1cc(=O)oc2c3c(cc(OCC(=O)NCc4ccco4)c12)OC(C)(C)CC3	none
O=C(c1cc([N+](=O)[O-])ccc1Cl)N1CCN(Cc2ccc3c(c2)OCO3)CC1	D2 antagonist 44.2
O=C(CN1CCN(C2CCCCC2)CC1)c1c[nH]c2ccccc12	D2 antagonist 42
CCC(=O)N/N=C/c1ccc(OS(=O)(=O)c2ccccc2)cc1	none
CCOc1ccc2nc(N(Cc3cccnc3)C(=O)c3ccco3)sc2c1	none (no result: D2 ag-1, D2 PAM-1, D2 ag-2, D2 antagonist)
Cc1ccc(S(=O)(=O)N2CCOCC2)cc1NC(=O)CNCc1ccc(Cl)cc1Cl	none (no result: D2 ag-1, D2 PAM-2, D2 antagonist)
COc1ccc(S(=O)(=O)N(CC(=O)NCCSc2ccccc2)c2ccc(Cl)cc2)cc1	none (no result: D2 PAM-1, D2 ag-2, D2 antagonist)
O=C1Cc2cc(S(=O)(=O)NCc3ccccc3Cl)cc3c2N1CCC3	D2 PAM-2 34
Nc1cc(=O)[nH]c(SCC(=O)Nc2ccc(Cl)c(Cl)c2)n1	none
CC(C)COc1ccccc1C(=O)NC(CO)C(=O)O (stereo unspecified)	D2 antagonist 43
CCC(=O)c1ccccc1OCCCN1CCC(Cc2ccccc2)CC1	D2 antagonist 97.5
CCOc1ccc(CNC(=O)Cn2nc(C)c3sc4ccccc4c3c2=O)cc1	none (no result: D2 PAM-1, D2 ag-2, D2 antagonist)
COc1ccc2c(c1)CC(C(=O)NCCCN1CCN(c3cccc(Cl)c3)CC1)CO2 (stereo unspecified)	none (no result: D2 PAM-1, D2 ag-2, D2 antagonist)
COc1cc(NC(=O)C2CCCN(S(=O)(=O)c3cn(C)cn3)C2)cc(OC)c1 (stereo unspecified)	none (no result: D2 ag-1, D2 PAM-1, D2 ag-2, D2 antagonist)
O=C(CN1CCCN(S(=O)(=O)c2ccc(Br)cc2)CC1)Nc1cccc(C(F)(F)F)c1	none (no result: D2 PAM-1, D2 ag-2, D2 antagonist)
O=C(CC(c1ccccc1)c1cc(Br)ccc1O)NCCN1CCOCC1 (stereo unspecified)	D2 antagonist 77.0
COC(=O)c1cc(S(=O)(=O)N2CCCCC2)c[nH]1	none
CCCNC(=O)CSc1nc2nc(C)c(Cc3ccccc3Cl)c(C)n2n1	none (no result: D2 PAM-1, D2 ag-2, D2 antagonist)
COc1ccccc1NS(=O)(=O)c1ccc(C)c(C(=O)NC2CCN(Cc3ccccc3)CC2)c1	D2 antagonist 76.6
O=[N+]([O-])c1cc2c(cc1CN1CCN(c3ccccc3F)CC1)OCO2	none
Cc1cccnc1CNC(=O)C1(C)CCCN1CC(C)C (stereo unspecified)	none (no result: D2 ag-1, D2 PAM-2, D2 antagonist)
Cn1c(=O)c2c(nc(N3CCCCC3)n2C)n(C)c1=O	D2 PAM-2 30.1
CCCCCCOC(=O)c1ccc(OC(=O)c2cccnc2)cc1	none
CNC(=S)N1CCC(c2nc3ccccc3s2)CC1	D2 antagonist 68.3
COc1ccc(CN2CCCC(C(=O)c3ccc(SC)cc3)C2)cc1Cn1cccn1 (stereo unspecified)	D2 antagonist 33
Cc1cc(Br)ccc1N=C1C(=O)Nc2ccccc21	D2 antagonist 59
O=C(c1cccc(F)c1)N1CCN(C(=O)C(c2ccccc2)c2ccccc2)CC1	D2 antagonist 31 (no result: D2 PAM-2)
CCOC(=O)C1CCN(C/C=C/c2ccccc2OC)CC1	none
O=C(CN1CCN(CCC(=O)Nc2ccccc2F)CC1)Nc1ccc(F)cc1	none
O=C(COC(=O)c1cccnc1Cl)c1ccc(Cl)s1	none (no result: D2 ag-1, D2 PAM-2, D2 antagonist)
COc1ccc(Cc2nc3ccc(C(=O)NCc4cc(Br)ccc4OC)cc3o2)cc1	none (no result: D2 PAM-1, D2 ag-2, D2 antagonist)
C=CCNc1ncnc2c1ncn2[C@H]1CN(Cc2ccc(-c3ccccc3)cc2)C[C@@H](CO)O1	none (no result: D2 ag-1, D2 PAM-2, D2 antagonist)

Assay outcomes (PubChem BioAssay)
